Reference: PubChem BioAssay AID492998 (Southern Research Specialized Biocontainment Screening …, 2010)
The campaign covered roughly 2,300 compounds. About 550 (24%) were called active. The rule behind the calls is not given here. Not all results are given here. Results with a measured potency or affinity are listed apart.

assay: Vero E6 cell cytotoxicity, dose response, cytotoxicity control for non-replicating M. tuberculosis project, secondary assay (AID 492998); conditions: series mostly up to 20 µM; viability: at the top concentration;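 note: 100% = vehicle-treated cells and 0% = background wells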

Row | SMILES | viability
1 | O=C(CCN1CCOCC1)c1ccc(Br)cc1 | 82.3% (inactive)
2 | Cc1cc(C(=O)N/N=C/C=C/c2ccccc2)c(C)o1 | 81% (inactive)
3 | Nc1ccc2c(c1)oc1ccccc12 | 98.2% (inactive)
4 | CCCc1nnc(-c2ccc(OC)cc2)o1 | 97% (inactive)
5 | Cc1ccc(SCCC(=O)OCC(=O)NCC2CCCCC2)cc1 | 101% (inactive)
6 | NC(=O)CN1CCN(C2CC(=O)N(CCc3ccccc3)C2=O)CC1 (stereo not drawn) | 107% (inactive)
7 | NNC(=O)COc1cccc(Oc2ccccc2)c1 | 107% (inactive)
8 | CCOC(=O)COc1ccc2c3c(c(=O)oc2c1C)CCC3 | 92.1% (inactive)
9 | O=Cc1coc2ccc3ccccc3c2c1=O | 95.9% (inactive)
10 | O=C(OCc1ccc([N+](=O)[O-])cc1)c1ccc2ccccc2n1 | 96.5% (inactive)
11 | Cc1cc(C=C2C(=O)N(C)C(=S)N(C)C2=O)c(C)n1-c1cccnc1 | 113% (inactive)
12 | Cc1ccc2nc(C)c3c(c2c1)SCC3 | 103% (inactive)
13 | CCOC(=O)Cc1csc(NC(=O)COc2ccc3c(c2)CCC3)n1 | 103% (inactive)
14 | CCCCn1c(=O)c(C(=O)Nc2nnc(C(C)C)s2)c(O)c2ccccc21 | 91.5% (inactive)
15 | CCCCCCn1c(=O)c(C(=O)Nc2nnc(C)s2)c(O)c2ccccc21 | 83.8% (inactive)
16 | O=C(NC(=S)N1CCN(C/C=C/c2ccccc2)CC1)c1ccco1 | 113% (inactive)
17 | Brc1ccc(-c2ccc(CNCc3ccccn3)o2)cc1 | 91.8% (inactive)
18 | Cc1ccccc1OCCCCc1c(C)n[nH]c1C | 81.3% (inactive)
19 | O=C(COC(=O)CC12CC3CC(CC(C3)C1)C2)Nc1cccnc1Cl | 83.2% (inactive)
20 | NC(=O)COc1ccc2cc(-c3ccc(F)cc3)c(=O)oc2c1 | 86.5% (inactive)
21 | CCOC(=O)C1(CCc2ccccc2)CCN(Cc2ccccn2)CC1 | 96.7% (inactive)

Row | SMILES | viability
22 | O=C(COc1c(Br)cc(Br)c2cccnc12)N1CCCCC1 | 93.4% (inactive)
23 | COc1ccc(/C=N/NC(=O)c2ccncc2)cc1CN1CCOCC1 | 106% (inactive)
24 | Oc1ccc(F)c2cccnc12 | 98% (inactive)
25 | COc1ccc2cc(C(=O)C3CCCN(Cc4ccccn4)C3)ccc2c1 (stereo not drawn) | 88.9% (inactive)
26 | COc1ccc(C(=O)Oc2cccc3cccnc23)cc1S(=O)(=O)N1CCOCC1 | 91% (inactive)
27 | O=C(CCN1CCOCC1)c1ccc(Cl)cc1 | 82.1% (inactive)
28 | COc1cc(NC(=O)N2CCOCC2)cc(OC)c1 | 106% (inactive)
29 | Cc1ccc(NC(=O)CO/N=C/c2ccccc2C)c(C)c1 | 100% (inactive)
30 | COC(=O)CCSCc1cn2cc(Cl)ccc2n1 | 109% (inactive)
31 | COc1ccc(-c2nc3ccc(C)cc3c(=O)o2)cc1OC | 109% (inactive)
32 | CCOC(=O)Cn1c(-c2ccccc2)ccc(C#N)c1=O | 97.8% (inactive)
33 | COc1ccc(OC(=O)C(C)N2C(=O)c3ccccc3C2=O)cc1 (stereo not drawn) | 104% (inactive)
34 | O=C(Cc1ccc(Cl)cc1)OCC(=O)c1ccc[nH]1 | 109% (inactive)
35 | O=C(COC(=O)CC1CCCC1)Nc1ccc(Cl)cn1 | 108% (inactive)
36 | NC(=O)COC(=O)c1sc2ccccc2c1Cl | 90.3% (inactive)
37 | CCOC(=O)c1c(C)n(C)c2ccc(OC(C)C(=O)OC)cc12 (stereo not drawn) | 98.4% (inactive)
38 | Cc1cc(C(=O)COc2cccc3cccnc23)c(C)n1C | 87.9% (inactive)
39 | CCOC(=O)COc1ccc(C2CC(C)=NN2c2ccccc2)cc1 (stereo not drawn) | 102% (inactive)
40 | Cc1ccccc1Cn1cc(NC(=O)c2noc(C(C)C)c2[N+](=O)[O-])cn1 | 112% (inactive)
41 | CCOC(=O)CCCNC(=O)COC(=O)c1cc(Br)c(Br)s1 | 107% (inactive)
42 | O=C(N/N=C\c1ccco1)c1cncc(Br)c1 | 97.2% (inactive)

Row | SMILES | viability
43 | Cc1nnc(C)n1/N=C/c1cc(Br)cc(Br)c1O | 105% (inactive)
44 | COC(=O)C1=C(C(=O)OC)C(c2cc(Cl)ccc2O)c2sc(=O)[nH]c2S1 (stereo not drawn) | 92.5% (inactive)
45 | CSCCC(=O)N1CCCC(CNC(=O)c2ccc(-c3ccccc3)cc2)C1 (stereo not drawn) | 97.5% (inactive)
46 | CCOc1ccc(-c2ccc(C=O)o2)c([N+](=O)[O-])c1 | 98.1% (inactive)
47 | O=[N+]([O-])c1ccc(Nc2ccccc2)c2nonc12 | 103% (inactive)
48 | O=[N+]([O-])c1cncc([N+](=O)[O-])c1Nc1ccccc1Cl | 88.5% (inactive)
49 | CCCCc1ccc(NS(=O)(=O)c2c(C)n(C)c(=O)n(C)c2=O)cc1 | 89.4% (inactive)
50 | CCOc1ccc(OCC(=O)OCc2cc(=O)n3cc(Br)ccc3n2)cc1 | 100% (inactive)
51 | O=C(N/N=C/c1cccs1)c1cncc(Br)c1 | 101% (inactive)
52 | O=C(N/N=C\C=C\c1ccco1)c1cncc(Br)c1 | 97.4% (inactive)
53 | COC(=O)C1CC(=O)N(c2ccc(OCc3ccccc3Cl)cc2)C1 (stereo not drawn) | 106% (inactive)
54 | COc1cccc(OCC(=O)NNC(=O)C(=O)Nc2cccc(C)c2)c1 | 90.2% (inactive)
55 | CC(C)=CCN1CCN(CCC2=C(C)CCCC2(C)C)CC1CCO (stereo not drawn) | 88.3% (inactive)
56 | CN1C(=O)CC(Sc2ccccc2C(=O)O)C1=O (stereo not drawn) | 105% (inactive)
57 | Cc1ccc(N/N=C2\CS(=O)(=O)N(C)c3ccsc32)cc1 | 91.9% (inactive)
58 | CCCOc1ccc(-c2nc(C#N)c(NCCCn3ccnc3)o2)cc1 | 77.3% (inactive)
59 | COc1ccc(C(=O)OCn2nnc3ccccc3c2=O)cc1[N+](=O)[O-] | 107% (inactive)
60 | CC(C)CN(Cc1c(O)ccc2ccccc12)CC(C)C | 98.1% (inactive)
61 | O=C(CNC(=O)c1ccco1)OCc1ccc(C(=O)Oc2ccccc2)cc1 | 95.4% (inactive)
62 | Oc1ccc(Cl)cc1CNCc1ccc(F)cc1 | 97.2% (inactive)
63 | O=[N+]([O-])c1ccc(CNc2cccc(Cl)c2)s1 | 96.4% (inactive)
